For test [1], the target named is T1, Aurora kinase A (Homo sapiens) (UniProt O14965).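 Also: values are mean percent inhibition.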
T1 sequence (whole entry): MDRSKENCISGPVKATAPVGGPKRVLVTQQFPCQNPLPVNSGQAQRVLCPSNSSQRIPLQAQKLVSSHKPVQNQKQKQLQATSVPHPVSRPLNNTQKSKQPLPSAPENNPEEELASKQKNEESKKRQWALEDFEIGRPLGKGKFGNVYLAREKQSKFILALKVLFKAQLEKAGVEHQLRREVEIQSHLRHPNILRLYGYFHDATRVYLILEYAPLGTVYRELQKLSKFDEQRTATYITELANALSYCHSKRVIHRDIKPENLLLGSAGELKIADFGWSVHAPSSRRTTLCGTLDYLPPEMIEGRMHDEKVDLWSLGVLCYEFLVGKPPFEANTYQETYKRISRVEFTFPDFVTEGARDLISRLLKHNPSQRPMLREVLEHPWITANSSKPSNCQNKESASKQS
The settings on record: at 1 µM.

Test [2] addresses Aurora kinase B (Homo sapiens) (UniProt Q96GD4). To be noted: at 0.1 µM.
The target is the same in test [3]. To be noted: at 1 µM.
Test [4] deals with T2, Aurora kinase C (Homo sapiens) (UniProt Q9UQB9).
T2 sequence (whole entry): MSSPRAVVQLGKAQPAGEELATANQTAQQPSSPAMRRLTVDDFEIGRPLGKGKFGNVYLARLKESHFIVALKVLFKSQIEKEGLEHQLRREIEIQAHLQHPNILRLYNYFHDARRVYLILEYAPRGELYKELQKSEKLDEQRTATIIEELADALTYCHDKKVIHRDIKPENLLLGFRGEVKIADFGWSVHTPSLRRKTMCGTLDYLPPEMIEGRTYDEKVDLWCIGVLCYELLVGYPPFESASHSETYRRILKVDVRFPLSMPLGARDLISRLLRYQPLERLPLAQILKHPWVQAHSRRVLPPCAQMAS
The settings on record: at 0.1 µM.

Test [5] has as its target T2, Aurora kinase C (Homo sapiens). To be noted: at 1 µM.
The target of test [6] is Serine/threonine-protein kinase 10 (Homo sapiens) (UniProt O94804). The settings on record: at 0.1 µM.
Sequence of Serine/threonine-protein kinase 10 (Homo sapiens) (O94804 whole entry, looked up): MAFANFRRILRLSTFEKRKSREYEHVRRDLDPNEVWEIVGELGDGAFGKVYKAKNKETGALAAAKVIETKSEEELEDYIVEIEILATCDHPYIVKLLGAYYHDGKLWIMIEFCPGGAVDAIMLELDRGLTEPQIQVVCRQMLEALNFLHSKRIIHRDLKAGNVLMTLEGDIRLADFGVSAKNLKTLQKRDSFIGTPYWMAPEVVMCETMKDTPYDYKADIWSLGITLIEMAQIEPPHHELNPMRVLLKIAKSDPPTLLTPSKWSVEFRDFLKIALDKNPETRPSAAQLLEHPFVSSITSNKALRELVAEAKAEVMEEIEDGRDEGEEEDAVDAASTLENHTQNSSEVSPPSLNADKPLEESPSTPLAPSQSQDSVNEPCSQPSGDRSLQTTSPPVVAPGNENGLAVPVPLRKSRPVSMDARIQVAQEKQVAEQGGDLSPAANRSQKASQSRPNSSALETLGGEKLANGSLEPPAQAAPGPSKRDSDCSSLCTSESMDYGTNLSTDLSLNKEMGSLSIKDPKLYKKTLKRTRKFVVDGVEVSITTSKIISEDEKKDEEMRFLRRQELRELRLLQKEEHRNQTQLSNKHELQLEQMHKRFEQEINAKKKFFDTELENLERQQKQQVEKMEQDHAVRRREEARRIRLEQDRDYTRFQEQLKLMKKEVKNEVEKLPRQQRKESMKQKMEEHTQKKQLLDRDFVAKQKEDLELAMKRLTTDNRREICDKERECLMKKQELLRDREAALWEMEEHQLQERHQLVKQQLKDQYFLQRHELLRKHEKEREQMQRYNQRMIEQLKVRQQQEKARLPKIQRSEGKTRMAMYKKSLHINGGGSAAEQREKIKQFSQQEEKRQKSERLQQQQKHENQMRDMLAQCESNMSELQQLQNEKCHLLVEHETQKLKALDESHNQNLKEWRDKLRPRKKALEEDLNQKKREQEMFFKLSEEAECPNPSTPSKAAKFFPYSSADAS
The target is the same in test [7]. The settings on record: at 1 µM.
Test [8] has as its target T3, Mitogen-activated protein kinase kinase kinase kinase 2 (Homo sapiens) (UniProt Q12851).
T3 sequence (whole entry): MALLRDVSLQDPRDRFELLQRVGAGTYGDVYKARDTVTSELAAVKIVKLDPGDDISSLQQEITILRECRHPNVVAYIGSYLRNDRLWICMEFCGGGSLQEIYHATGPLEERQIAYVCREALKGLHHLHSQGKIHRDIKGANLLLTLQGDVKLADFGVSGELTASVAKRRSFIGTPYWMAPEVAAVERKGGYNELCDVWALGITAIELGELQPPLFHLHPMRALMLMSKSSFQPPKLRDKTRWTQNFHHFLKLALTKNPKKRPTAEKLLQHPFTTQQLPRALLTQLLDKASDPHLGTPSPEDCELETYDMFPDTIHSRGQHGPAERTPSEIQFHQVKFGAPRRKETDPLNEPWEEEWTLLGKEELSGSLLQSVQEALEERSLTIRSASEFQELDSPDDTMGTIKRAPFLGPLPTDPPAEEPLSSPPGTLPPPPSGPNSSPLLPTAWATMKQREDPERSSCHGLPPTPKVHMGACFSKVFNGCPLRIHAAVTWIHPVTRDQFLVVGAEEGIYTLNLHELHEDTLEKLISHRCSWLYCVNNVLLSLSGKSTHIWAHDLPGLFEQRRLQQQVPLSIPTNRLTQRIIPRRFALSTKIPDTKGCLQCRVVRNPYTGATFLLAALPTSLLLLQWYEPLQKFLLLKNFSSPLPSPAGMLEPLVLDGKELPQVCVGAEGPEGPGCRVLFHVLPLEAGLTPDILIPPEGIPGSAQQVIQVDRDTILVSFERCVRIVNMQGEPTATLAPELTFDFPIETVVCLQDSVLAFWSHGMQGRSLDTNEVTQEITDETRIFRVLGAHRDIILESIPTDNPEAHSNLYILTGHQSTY
To be noted: at 0.1 µM.

For test [9], the target named is T3, Mitogen-activated protein kinase kinase kinase kinase 2 (Homo sapiens). To be noted: at 1 µM.
For test [10], the target named is Mitogen-activated protein kinase kinase kinase kinase 4 (Homo sapiens) (UniProt O95819). To be noted: at 0.1 µM.
Sequence of Mitogen-activated protein kinase kinase kinase kinase 4 (Homo sapiens) (O95819 2-1239 limits assumed): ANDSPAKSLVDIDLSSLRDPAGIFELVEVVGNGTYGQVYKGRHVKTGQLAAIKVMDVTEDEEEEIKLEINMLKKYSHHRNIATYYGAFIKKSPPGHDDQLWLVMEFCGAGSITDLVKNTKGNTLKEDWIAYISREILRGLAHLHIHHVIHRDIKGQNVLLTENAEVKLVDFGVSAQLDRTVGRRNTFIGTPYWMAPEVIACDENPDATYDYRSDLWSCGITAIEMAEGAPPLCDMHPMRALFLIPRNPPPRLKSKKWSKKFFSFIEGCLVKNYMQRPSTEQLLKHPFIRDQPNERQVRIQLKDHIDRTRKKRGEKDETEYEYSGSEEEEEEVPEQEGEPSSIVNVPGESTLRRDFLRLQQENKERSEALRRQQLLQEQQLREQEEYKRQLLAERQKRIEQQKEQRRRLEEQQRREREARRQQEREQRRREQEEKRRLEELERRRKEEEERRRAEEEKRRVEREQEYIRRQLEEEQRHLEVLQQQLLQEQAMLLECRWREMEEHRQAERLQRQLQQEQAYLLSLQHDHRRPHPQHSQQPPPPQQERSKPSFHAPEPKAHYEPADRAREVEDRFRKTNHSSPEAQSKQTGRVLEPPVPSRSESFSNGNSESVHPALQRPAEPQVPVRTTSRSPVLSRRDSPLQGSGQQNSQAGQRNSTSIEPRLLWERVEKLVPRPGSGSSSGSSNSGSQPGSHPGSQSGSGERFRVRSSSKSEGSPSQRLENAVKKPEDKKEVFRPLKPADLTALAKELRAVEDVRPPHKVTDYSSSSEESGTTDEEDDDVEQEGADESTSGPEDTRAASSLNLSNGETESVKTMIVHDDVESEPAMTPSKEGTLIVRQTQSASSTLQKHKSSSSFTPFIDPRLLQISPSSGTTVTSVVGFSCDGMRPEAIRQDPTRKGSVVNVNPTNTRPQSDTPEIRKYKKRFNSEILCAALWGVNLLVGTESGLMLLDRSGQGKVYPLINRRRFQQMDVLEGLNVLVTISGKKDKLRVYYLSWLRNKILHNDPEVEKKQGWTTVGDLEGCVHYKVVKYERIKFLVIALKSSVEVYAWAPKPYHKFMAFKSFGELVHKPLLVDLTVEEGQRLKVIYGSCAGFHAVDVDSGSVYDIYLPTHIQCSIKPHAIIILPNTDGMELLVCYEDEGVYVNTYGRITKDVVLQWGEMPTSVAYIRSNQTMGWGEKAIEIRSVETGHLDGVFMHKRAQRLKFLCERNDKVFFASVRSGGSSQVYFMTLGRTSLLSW
Test [11] has the same target. The settings on record: at 1 µM.
For test [12], the target named is Dual specificity mitogen-activated protein kinase kinase 1 (Homo sapiens) (UniProt Q02750). To be noted: at 0.1 µM.
Sequence of Dual specificity mitogen-activated protein kinase kinase 1 (Homo sapiens) (Q02750 whole entry): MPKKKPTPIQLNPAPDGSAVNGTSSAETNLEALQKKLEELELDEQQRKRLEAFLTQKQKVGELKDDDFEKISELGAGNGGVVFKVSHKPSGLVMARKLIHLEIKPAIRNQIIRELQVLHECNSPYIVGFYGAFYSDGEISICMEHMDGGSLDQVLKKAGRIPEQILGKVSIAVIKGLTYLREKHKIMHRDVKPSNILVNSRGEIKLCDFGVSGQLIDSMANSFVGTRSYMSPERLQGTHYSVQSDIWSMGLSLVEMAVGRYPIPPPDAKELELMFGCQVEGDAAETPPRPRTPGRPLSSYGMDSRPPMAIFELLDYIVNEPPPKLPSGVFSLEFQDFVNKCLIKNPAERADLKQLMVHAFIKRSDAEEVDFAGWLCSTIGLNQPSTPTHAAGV
Test [13] shares this target. The settings on record: at 1 µM.
For test [14], the target named is Misshapen-like kinase 1 (Homo sapiens) (UniProt Q8N4C8). The settings on record: at 0.1 µM.
Sequence of Misshapen-like kinase 1 (Homo sapiens) (Q8N4C8 whole entry, looked up): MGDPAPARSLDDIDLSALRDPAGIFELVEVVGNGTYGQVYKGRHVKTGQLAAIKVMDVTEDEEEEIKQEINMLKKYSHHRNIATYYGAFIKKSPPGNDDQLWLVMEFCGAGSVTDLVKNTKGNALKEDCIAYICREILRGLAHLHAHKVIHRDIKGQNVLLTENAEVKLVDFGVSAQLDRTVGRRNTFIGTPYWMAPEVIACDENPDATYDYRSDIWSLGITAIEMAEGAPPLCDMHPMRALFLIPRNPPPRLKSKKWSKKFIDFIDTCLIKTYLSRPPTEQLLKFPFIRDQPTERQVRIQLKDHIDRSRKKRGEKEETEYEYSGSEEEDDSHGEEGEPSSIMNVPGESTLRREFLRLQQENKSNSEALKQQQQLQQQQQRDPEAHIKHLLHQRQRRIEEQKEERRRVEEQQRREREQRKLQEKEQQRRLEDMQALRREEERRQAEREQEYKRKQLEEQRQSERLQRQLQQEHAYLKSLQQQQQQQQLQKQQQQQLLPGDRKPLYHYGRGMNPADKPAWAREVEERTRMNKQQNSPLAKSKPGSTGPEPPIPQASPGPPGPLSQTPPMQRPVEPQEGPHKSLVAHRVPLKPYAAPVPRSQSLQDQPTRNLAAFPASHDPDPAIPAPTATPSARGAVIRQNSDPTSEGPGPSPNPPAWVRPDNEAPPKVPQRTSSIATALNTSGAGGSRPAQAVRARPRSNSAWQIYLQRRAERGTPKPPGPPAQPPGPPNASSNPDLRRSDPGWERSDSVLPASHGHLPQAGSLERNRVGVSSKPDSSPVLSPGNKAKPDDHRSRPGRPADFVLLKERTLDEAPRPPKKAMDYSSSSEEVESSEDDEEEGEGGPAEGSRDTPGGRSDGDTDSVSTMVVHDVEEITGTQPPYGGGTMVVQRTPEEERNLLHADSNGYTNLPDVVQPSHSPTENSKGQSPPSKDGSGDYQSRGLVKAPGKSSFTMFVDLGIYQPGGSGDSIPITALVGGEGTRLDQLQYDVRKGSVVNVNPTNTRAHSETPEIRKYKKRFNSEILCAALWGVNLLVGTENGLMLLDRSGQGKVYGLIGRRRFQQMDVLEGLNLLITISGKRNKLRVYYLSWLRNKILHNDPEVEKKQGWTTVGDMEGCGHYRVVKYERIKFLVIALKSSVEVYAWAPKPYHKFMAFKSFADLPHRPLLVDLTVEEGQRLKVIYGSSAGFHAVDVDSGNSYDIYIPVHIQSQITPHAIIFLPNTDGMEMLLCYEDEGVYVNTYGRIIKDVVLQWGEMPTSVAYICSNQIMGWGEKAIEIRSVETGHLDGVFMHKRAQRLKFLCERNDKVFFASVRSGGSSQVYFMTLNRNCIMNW
Test [15] shares this target. The settings on record: at 1 µM.
Test [16] has as its target T4, Serine/threonine-protein kinase 4 (Homo sapiens) (UniProt Q13043).
T4 sequence (whole entry): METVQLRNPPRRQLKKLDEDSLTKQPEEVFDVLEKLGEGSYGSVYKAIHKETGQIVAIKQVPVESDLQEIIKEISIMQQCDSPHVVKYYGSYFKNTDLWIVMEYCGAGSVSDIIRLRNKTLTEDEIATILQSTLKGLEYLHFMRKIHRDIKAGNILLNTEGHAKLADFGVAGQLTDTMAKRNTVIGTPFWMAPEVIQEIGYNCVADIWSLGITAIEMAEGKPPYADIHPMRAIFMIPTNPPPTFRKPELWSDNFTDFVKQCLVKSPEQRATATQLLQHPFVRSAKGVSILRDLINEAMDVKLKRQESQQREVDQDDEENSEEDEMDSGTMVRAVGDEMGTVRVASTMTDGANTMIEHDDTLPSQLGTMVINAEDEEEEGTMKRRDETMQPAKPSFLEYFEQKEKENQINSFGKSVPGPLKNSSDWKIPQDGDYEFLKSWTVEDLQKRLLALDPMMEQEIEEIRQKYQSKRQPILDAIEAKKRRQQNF
The settings on record: at 0.1 µM.

In test [17] the target is T4, Serine/threonine-protein kinase 4 (Homo sapiens). The settings on record: at 1 µM.
Test [18] deals with T5, Serine/threonine-protein kinase 3 (Homo sapiens) (UniProt Q13188).
T5 sequence (whole entry): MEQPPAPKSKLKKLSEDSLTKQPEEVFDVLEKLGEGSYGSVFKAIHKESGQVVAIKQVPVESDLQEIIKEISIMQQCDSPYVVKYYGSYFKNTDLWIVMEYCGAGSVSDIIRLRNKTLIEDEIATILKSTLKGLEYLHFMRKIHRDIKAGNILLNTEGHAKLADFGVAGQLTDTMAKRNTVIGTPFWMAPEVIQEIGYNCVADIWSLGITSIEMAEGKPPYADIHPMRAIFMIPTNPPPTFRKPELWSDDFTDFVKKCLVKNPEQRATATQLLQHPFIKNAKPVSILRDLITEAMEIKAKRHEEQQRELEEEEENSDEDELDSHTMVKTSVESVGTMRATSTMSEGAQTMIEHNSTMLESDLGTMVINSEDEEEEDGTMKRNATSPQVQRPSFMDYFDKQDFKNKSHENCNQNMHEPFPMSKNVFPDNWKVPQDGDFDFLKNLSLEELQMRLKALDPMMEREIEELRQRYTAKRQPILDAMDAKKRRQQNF
The settings on record: at 0.1 µM.

Test [19] deals with T5, Serine/threonine-protein kinase 3 (Homo sapiens). To be noted: at 1 µM.
The target of test [20] is Serine/threonine-protein kinase 26 (Homo sapiens) (UniProt Q9P289). To be noted: at 0.1 µM.
Sequence of Serine/threonine-protein kinase 26 (Homo sapiens) (Q9P289 2-416 limits assumed): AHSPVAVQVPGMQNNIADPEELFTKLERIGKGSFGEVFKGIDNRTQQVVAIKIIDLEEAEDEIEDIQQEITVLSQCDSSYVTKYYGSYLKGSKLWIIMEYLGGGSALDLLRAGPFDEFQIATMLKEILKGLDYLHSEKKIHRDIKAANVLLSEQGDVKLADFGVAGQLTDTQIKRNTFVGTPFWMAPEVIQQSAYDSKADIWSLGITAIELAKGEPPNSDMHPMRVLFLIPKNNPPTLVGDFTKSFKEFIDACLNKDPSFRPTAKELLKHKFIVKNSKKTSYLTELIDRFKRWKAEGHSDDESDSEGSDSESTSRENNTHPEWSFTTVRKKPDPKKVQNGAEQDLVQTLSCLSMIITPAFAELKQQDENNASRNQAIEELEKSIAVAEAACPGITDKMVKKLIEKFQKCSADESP

SMILES strings stand for the structures.

Sequence of Aurora kinase B (Homo sapiens) (Q96GD4 whole entry): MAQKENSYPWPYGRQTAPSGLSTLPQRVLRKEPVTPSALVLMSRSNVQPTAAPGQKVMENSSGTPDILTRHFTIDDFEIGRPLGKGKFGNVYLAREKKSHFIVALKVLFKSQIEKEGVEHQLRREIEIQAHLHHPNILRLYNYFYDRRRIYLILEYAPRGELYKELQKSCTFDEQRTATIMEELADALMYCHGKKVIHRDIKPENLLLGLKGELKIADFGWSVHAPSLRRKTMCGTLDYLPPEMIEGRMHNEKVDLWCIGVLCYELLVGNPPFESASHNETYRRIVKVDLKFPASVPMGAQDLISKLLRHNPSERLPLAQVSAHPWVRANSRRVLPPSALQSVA

On to `COc1ccc2ncnc(Nc3ccc(OCc4ccccc4)cc3)c2c1`, for which the inhibition (in general, the drop in the measured response relative to a control, in per cent) in test [1] is 8.54%; in [2] it was 2.34%; in test [3], 22%; in test [4] it was 1.84%; in test [5] it was 10.5%; in [6], 4.51%. For the same compound, the inhibition in test [7] was 9.23%; in test [8] it was 0.8%; in [9], 1.74%; in [10], 3.79%; in [11], 7.18%; in [12] it was 3.95%. The inhibition in [13] was 2.41%; in test [14], 3.65%; in test [15], 4.24%; in test [16], 1.92%; in test [17] it was 4.04%; in [18], 1.62%. Moreover, the inhibition in test [19] is 3.92%; in test [20], -1.91%.

Turning to `Cc1ccc(NC(=O)CC2CC2)cc1-c1ccc(C(=O)NCC2CC2)cc1`, the inhibition in test [1] was 8.68%; in test [2] it was 0.07%; in test [3], 6.1%; in test [4], 1.19%; in test [5], -2.19%; in test [6], 3.11%. Moreover, the inhibition is 8.8% in test [7]; 0.05% in test [8]; 3.42% in [9]; 2.06% in [10]; 9.33% in [11]; 3.69% in test [12]. Besides, the inhibition came out at 2.73% in test [13]; 2.74% in test [14]; 5.47% in test [15]; 5.3% in test [16]; 8.01% in test [17]; 4.49% in test [18]. Besides, the values for the inhibition in test [19] and in test [20] were 5.72% and 0.36%, respectively.

For the compound `NC(=O)c1sc(-n2cnc3ccccc32)cc1OCc1ccccc1Br`, the inhibition stood at 4.39% in test [1]; 4.16% in test [2]; 9.94% in test [3]; 1.83% in test [4]; 8.84% in [5]; 17.4% in test [6]. In addition, the inhibition in test [7] is 60.6%; in test [8] it was 2.47%; in test [9], 8.46%; in test [10], 4.11%; in [11] it was 11.3%; in [12], 3.81%. Further, the inhibition in test [13] was 4.35%; in test [14], 5.6%; in test [15], 9.1%; in test [16] it was 1.82%; in test [17] it was 7.07%; in test [18], 4.03%. Moreover, the results for the inhibition in test [19] and in test [20] were 5.83% and -1.18%, respectively.

For the compound `Nc1ccc(C#Cc2cncnc2Nc2ccc(OCc3cccc(F)c3)c(Cl)c2)cc1`, the inhibition in test [1] was determined as 0.03%; in [2], 3.38%; in test [3] it was 1.27%; in test [4] it was 0.25%; in test [5], 2.24%; in test [6], 5.13%. In addition, the inhibition came to 6.55% in test [7]; 0.2% in test [8]; 1.98% in [9]; 2.07% in test [10]; 0.49% in [11]; 2.6% in [12]. Also, the inhibition in test [13] was determined as 3.23%; in test [14], 3.73%; in test [15], 1.66%; in [16] it was 2.07%; in test [17], 2.02%; in test [18], 3.2%. Moreover, the figures for the inhibition in [19] and in test [20] were 4.05% and -0.87%, respectively.

Turning to `COc1cc2ncn(-c3cc(OCc4ccccc4S(C)(=O)=O)c(C#N)s3)c2cc1OC`, the inhibition is 77.2% in test [1]; 28.2% in test [2]; 73.6% in test [3]; 17.7% in test [4]; 93.8% in [5]; 35.5% in test [6]. Also, the inhibition in test [7] worked out at 71.7%; in test [8], 8.65%; in test [9], 41.3%; in test [10], 57.5%; in [11], 90.5%; in test [12], 3.78%. The inhibition amounted to 7.23% in [13]; 43.7% in test [14]; 83.5% in test [15]; 22.3% in [16]; 66.4% in test [17]; 17.3% in test [18]. The results for the inhibition in [19] and in test [20] were 51.5% and -1.33%, respectively.

`O=C1Nc2ccccc2/C1=C/Nc1ccc2[nH]c(=O)[nH]c2c1`: the inhibition in test [1] turned out to be 52%; in [2], 10.8%; in test [3], 44.7%; in test [4], 9.06%; in test [5] it was 81.9%; in [6], 8.73%. The inhibition amounted to 17% in [7]; 1.3% in [8]; 15.2% in test [9]; 25.3% in [10]; 75.4% in [11]; 8.19% in [12]. Moreover, the inhibition was 6.88% in [13]; 17.4% in [14]; 64.3% in test [15]; 18.1% in test [16]; 67.2% in test [17]; 15.5% in [18]. The inhibition was 59.4% in [19] and -1.35% in test [20].

The values are drawn from ChEMBL document CHEMBL1961873, “Compounds: GSK PKIS; Assays: Nanosyn kinase panel” (2012).
